Test results reported in PubChem BioAssay (NCATS).

target: Glucocorticoid receptor (Homo sapiens) (UniProt P04150); assay: GR-GFP Redistribution (AID 450); conditions: U2OS GR-GFP nuclear translocation, laser cytometry, 2 h; series mostly up to 20.6 µM
Potency is read from the fitted curve at half-maximal effect.

Glucocorticoid receptor (Homo sapiens), sequence (P04150 whole entry, looked up): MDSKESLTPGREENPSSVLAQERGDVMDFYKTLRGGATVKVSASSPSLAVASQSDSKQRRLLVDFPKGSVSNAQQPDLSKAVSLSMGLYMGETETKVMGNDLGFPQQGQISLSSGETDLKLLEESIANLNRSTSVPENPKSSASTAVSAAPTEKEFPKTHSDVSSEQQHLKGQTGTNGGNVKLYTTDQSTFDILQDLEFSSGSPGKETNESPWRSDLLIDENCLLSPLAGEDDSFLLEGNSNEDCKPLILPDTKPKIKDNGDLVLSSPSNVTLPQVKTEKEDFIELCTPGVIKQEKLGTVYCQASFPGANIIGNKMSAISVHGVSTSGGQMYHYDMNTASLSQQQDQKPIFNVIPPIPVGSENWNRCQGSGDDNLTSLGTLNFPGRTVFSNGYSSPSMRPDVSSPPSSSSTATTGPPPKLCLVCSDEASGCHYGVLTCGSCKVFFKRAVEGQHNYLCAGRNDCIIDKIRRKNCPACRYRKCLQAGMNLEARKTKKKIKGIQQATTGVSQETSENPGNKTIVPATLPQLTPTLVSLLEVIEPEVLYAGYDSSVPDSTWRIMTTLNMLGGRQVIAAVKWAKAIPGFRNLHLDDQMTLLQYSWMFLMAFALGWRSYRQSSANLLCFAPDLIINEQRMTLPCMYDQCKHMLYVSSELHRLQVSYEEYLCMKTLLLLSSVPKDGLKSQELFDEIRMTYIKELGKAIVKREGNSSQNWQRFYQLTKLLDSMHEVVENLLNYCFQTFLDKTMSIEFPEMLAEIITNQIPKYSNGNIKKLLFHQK

Potency, inactive:
CC1=C(C(=O)Nc2ccccc2)C(c2ccncc2)C(C#N)=C(SCC(=O)NC(C)C)N1 (stereo not given) > 20.6 µM, CC(=O)Nc1cccc(NC(=O)CSc2nc(C)c(C)c(C)c2C#N)c1 > 20.6 µM, COC(=O)c1ccc(OC(=O)c2ccc(OC)c(OC)c2)c(OC)c1 > 20.6 µM, CCN(CC)CCCN1C(=O)C(=O)/C(=C(/O)c2ccccc2)C1c1ccccn1 (stereo not given) > 20.6 µM, CN(C)c1nc2n(c(=O)n1)C(C#N)CS2 (stereo not given) > 20.6 µM, C=CC(O)Cc1c(C)n[nH]c1C (stereo not given) > 20.6 µM, CCN(CC)CCN1C(=O)C(=O)/C(=C(/O)c2ccc(C)cc2)C1c1cccnc1 (stereo not given) > 20.6 µM, O=S(=O)(c1cccc2nsnc12)N1CCN(C/C=C/c2ccccc2)CC1 > 20.6 µM, C/C=C/c1ccccc1OCc1ccc(C(=O)O)o1 > 20.6 µM, COc1ccc(C(=O)NCCCCCC(=O)O)cc1OC > 20.6 µM, CC1(C)Cc2c(sc3ncn4nnnc4c23)CO1 > 20.6 µM, Nn1c(SCC(=O)Nc2ccc3c(c2)OCCO3)nnc1C(F)(F)F > 20.6 µM, CCN=C1SC(C(=O)Nc2ccc(Cl)c(Cl)c2)CC(=O)N1CC (stereo not given) > 20.6 µM, COc1cccc(OC)c1-c1nn2c(-c3ccco3)nnc2s1 > 20.6 µM, N/C(CCN1CCCCC1)=N/O > 20.6 µM, COc1ccc(/C(O)=C2\C(=O)C(=O)N(Cc3ccco3)C2c2cc(OC)ccc2OC)cc1 (stereo not given) > 20.6 µM, COc1ccccc1-n1c(=O)c2c3c(sc2n2c(SC(C)C)nnc12)CCC3 > 20.6 µM, Cc1nnc(SCc2nc3ccccc3[nH]2)s1 > 20.6 µM, CC(O)CNc1nc2c(c(=O)n(C)c(=O)n2C)n1Cc1cccc(C(F)(F)F)c1 (stereo not given) > 20.6 µM, O=C(NCc1ccco1)c1ccc(=O)[nH]n1 > 20.6 µM, COCCCNC(=O)C(C#N)c1nc2ccccc2nc1N1CCCC1 (stereo not given) > 20.6 µM, O=c1c2ccccc2ncn1Cc1ccco1 > 20.6 µM, C=CCNc1sc(C(=O)C2CC2)c(N)c1C#N > 20.6 µM, CN(C)c1ccc(O)c2c1CC1CC3[C@@H](N(C)C)C(=O)C(C(N)=O)=C(O)[C@]3(O)C(=O)C1=C2O (stereo not given in full) > 20.6 µM, COC(=O)CNc1nc(-c2cccnc2)nc2ccccc12 > 20.6 µM
